Results taken from PubChem BioAssay (NCATS).
Inconclusive results are not listed. Active and inactive are the calls of the source. Calls come from the whole dose curve; as a rule, active = well fitted cell-killing curve with a large enough effect; inconclusive = small, poorly fitted or top-dose-only effect; inactive = flat fitted curve, though single readings scatter.

assay: qHTS of pediatric cancer cell lines to identify multiple opportunities for drug repurposing: Primary screen for control Hh wild type fibroblast cells (AID 1347106); conditions: Hh wild-type fibroblast viability, CellTiter-Glo luminescence, 48 h; series mostly up to 46 µM; activity change, negative = cytotoxic: at the top concentration;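 note: a drop in luminescence marks cytotoxicity and a rise apparent proliferation; nearly all actives have a fitted effect of over 55% in size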
Description: Drug repurposing or repositioning has been offered as a strategy for drug development in oncology programs. This approach has special potential for childhood cancers and other rare or orphan diseases, where the expected return on new drug development has been a disincentive to pharmaceuticals.
In this project we exploit the poly-pharmacology of drugs to discover new indications via phenotypic screening of a panel of 19 well-characterized cell lines derived from solid tumors seen in children and adolescents. The goal is to identify approved drugs with previously unrecognized anticancer properties that has the potential to reveal new mechanisms and biological processes involved in carcinogenesis or drug resistance. We employed a titration-based paradigm (quantitative high-throughput screening or qHTS), where all compounds were tested at multiple concentrations for their effect on cell viability. Concentration-response curves (CRCs) were derived directly from the primary screen, and both potency and efficacy values were used to identify compounds with robust bioactivity profiles. We screened the NIH Chemical Genomics Center (NCGC) Pharmaceutical Collection (NPC) and Mechanism Interrogation Plate (MIPE) small molecule collections of approved and investigational compounds against these cell lines; and measured metabolically active cells after 48 hours of compound treatment as a proxy for cell viability.
Assay Submitter: Nathalia J. Martinez, National Center for Advancing Translational Sciences, National Institutes of Health, Rockville, MD, USA; email: natalia.martinez@nih.gov
[1] Shen, M et al. Quantitative high-throughput phenotypic screening of pediatric cancer cell lines identifies multiple opportunities for drug repurposing. Oncotarget 2017 Dec 19;9(4):4758-4772. PMID 29435139.
The cells were obtained from University of North Carolina (UNC), Pediatric Preclinical Testing Program (PPT), and Coriell Institute (CI).
qHTS cell viability assay:
Cells were assayed in growth media at a density of 500-1,000 cells/well. Five microliters of cells were dispensed into 1,536-well, white, solid-bottom, TC-treated plates (Greiner Bio One) using a multidrop dispenser and incubated at 37 degrees C, 5% CO2, under a humidified atmosphere for 5 hours. Twenty-three nanoliters of compounds and controls (neutral control DMSO or positive control bortezomib at final concentration of 2.3 µM) were subsequently transferred by Kalypsys pintool. For primary screens, the MIPE collection was tested at 11-point dilutions (final concentrations range from 0.78 nM to 46 µM) and the NPC collection at 8-point dilutions (final concentrations range from 0.59 nM to 46 µM). Compounds tested in follow-up screens were assayed at 11-point dilutions. Cells were incubated for 48 hours, followed by addition of 3 µL of CellTiter-Glo (Promega). After a 15 min incubation at room temperature, samples were analyzed for luminescence intensity using a ViewLux High-throughput CCD imager equipped with clear filters.
% is set by controls: 0 for no effect and ±100 for the full control effect.

Structure (SMILES)	activity change, negative = cytotoxic
C/C=C(/C(=C/C)c1ccc(O)cc1)c1ccc(O)cc1	-0.177% (inactive)
CC(=O)c1ccc2c(c1)N(CCCN1CCC(CCO)CC1)c1ccccc1S2	-10.3% (inactive)
Nc1ccc(/C=C/c2ccc(N)cc2S(=O)(=O)O)c(S(=O)(=O)O)c1	-3.6% [at 0.597 µM] (inactive)
c1ccc(-c2ccc(C(c3ccccc3)n3ccnc3)cc2)cc1 (stereo not given)	4.58% (inactive)
CC(=O)OCC(=O)[C@@]1(O)[C@H](C)C[C@H]2[C@@H]3CCC4=CC(=O)C=C[C@]4(C)[C@@]3(F)[C@@H](O)C[C@@]21C	-3.85% (inactive)
CCCCCCC[N+](CC)(CC)CCCCc1ccc(Cl)cc1	-5.28% (inactive)
CN(C(=O)CN(CCO)CC(=O)N(C)C(C)(C)Cc1ccccc1)C(C)(C)Cc1ccccc1	4.35% (inactive)
CCCCOc1ccc(OCCCN2CCOCC2)cc1	-3.34% (inactive)
CNC(=O)CN(CCN(CCN(CC(=O)[O-])CC(=O)NC)CC(=O)[O-])CC(=O)[O-].O.[Gd+3]	7.3% (inactive)
C[C@]12CC[C@@H]3c4ccc(O)cc4CC[C@H]3[C@@H]1C[C@@H](O)[C@@H]2O	8.11% (inactive)
CC1(C)O[C@@H]2C[C@H]3[C@@H]4C[C@H](F)C5=CC(=O)CC[C@]5(C)[C@H]4[C@@H](O)C[C@]3(C)[C@]2(C(=O)CO)O1	6.4% (inactive)
CN(C/C=C/c1ccccc1)Cc1cccc2ccccc12	-21.7% (inactive)
CC(=O)OCC(=O)[C@@]1(OC(C)=O)[C@@H](C)C[C@H]2[C@@H]3C[C@H](F)C4=CC(=O)C=C[C@]4(C)[C@@]3(F)[C@@H](O)C[C@@]21C	-3.06% (inactive)
CC(O)C(=O)O (stereo not given)	7.98% (inactive)
CC(=O)Oc1ccc(C(c2ccc(OC(C)=O)cc2)c2ccccn2)cc1	-16.9% (inactive)
CCN(CC)CCOc1ccc(C(O)(Cc2ccc(Cl)cc2)c2ccc(C)cc2)cc1 (stereo not given)	-2.16% (inactive)
CC(O)(P(=O)(O)O)P(=O)(O)O	16.9% (inactive)
CCN(CC)C(=O)/C(C#N)=C/c1cc(O)c(O)c([N+](=O)[O-])c1	-6.75% (inactive)
NC(CS)C(=O)O (stereo not given)	8.57% (inactive)
C=C1C[C@H]2[C@@H]3C=C(C)C4=CC(=O)CC[C@]4(C)[C@H]3CC[C@]2(C)[C@@]1(OC(C)=O)C(C)=O	-9.27% (inactive)

Structure (SMILES)	activity change, negative = cytotoxic
C=C1C(=C/C=C2\CCC[C@]3(C)[C@@H]([C@H](C)/C=C/[C@@H](O)C4CC4)CC[C@@H]23)C[C@@H](O)C[C@@H]1O	9.95% (inactive)
C[C@]12CC[C@H]3[C@@H](CCC4=CC(=O)CC[C@@]43C)[C@@H]1CC[C@@H]2C(=O)CO	8.27% (inactive)
COC(=O)CCc1ccc(OCC(O)CNC(C)C)cc1 (stereo not given)	-3.6% (inactive)
CCCCOc1cc(C(=O)NCCN(CC)CC)c2ccccc2n1	-21.8% (inactive)
CN1CCC[C@@H]1c1cccnc1	-6% (inactive)
COCc1c(C(C)C)nc(C(C)C)c(/C=C/[C@@H](O)C[C@@H](O)CC(=O)O)c1-c1ccc(F)cc1	-14.6% (inactive)
CN(C)CCCOc1nn(Cc2ccccc2)c2ccccc12	-5.55% (inactive)
CN1CCC(=C2c3ccccc3Sc3ccccc32)CC1	-5.64% (inactive)
Cc1c(C)n(CCN(C)C)c2ccc(C(=O)OCCN(C)C)cc12	0.219% (inactive)
CC(C)(C)NC(=O)[C@@H]1CN(Cc2cccnc2)CCN1C[C@@H](O)C[C@@H](Cc1ccccc1)C(=O)N[C@H]1c2ccccc2C[C@H]1O	2.09% (inactive)
O=c1[nH]c(=O)n([C@H]2C[C@H](O)[C@@H](CO)O2)cc1C(F)(F)F	6.2% (inactive)
O=C1OCCN1/N=C/c1ccc([N+](=O)[O-])o1	-3.11% (inactive)
C#C[C@]1(OC(C)=O)CC[C@H]2[C@@H]3CCC4=C[C@@H](OC(C)=O)CC[C@@H]4[C@H]3CC[C@@]21C	13.7% (inactive)
Nc1ccn([C@@H]2O[C@H](CO)[C@@H](O)C2(F)F)c(=O)n1	-2.12% (inactive)
COc1cc(-c2ccc(=O)[nH]n2)ccc1OC(F)F	-6.46% (inactive)
CO/N=C1\CN(c2nc3c(cc2F)c(=O)c(C(=O)O)cn3C2CC2)CC1CN (stereo not given)	5.54% (inactive)
C[C@@H]1C[C@H]2[C@@H]3CCC4=CC(=O)C=C[C@]4(C)[C@@]3(F)[C@@H](O)C[C@]2(C)[C@H]1C(=O)CO	-4.16% (inactive)
CCOC(=O)[C@H](CCc1ccccc1)N[C@@H](C)C(=O)N1Cc2ccccc2C[C@H]1C(=O)O	13.1% (inactive)
C[C@]12C=CC(=O)C=C1CC[C@@H]1[C@@H]2[C@@H](O)C[C@@]2(C)[C@H]1CC[C@]2(O)C(=O)CO	0.647% (inactive)
CCOC(=O)OC(C)OC1=C(C(=O)Nc2ccccn2)N(C)S(=O)(=O)c2ccccc21 (stereo not given)	16.7% (inactive)
